Data taken from PubChem BioAssay (NCATS).
Inconclusive results are not listed. Active and inactive are the calls of the source. Calls come from the whole dose curve; as a rule, active = well fitted inhibition curve with a large enough effect; inconclusive = small, poorly fitted or top-dose-only effect; inactive = flat fitted curve, though single readings scatter.

How the values were obtained:
Assay in all cases: qHTS profiling for inhibitors of Plasmodium falciparum proliferation (AID 504749); note: nearly all actives have a fitted effect of over 60% in size
Details in all cases: P. falciparum in erythrocytes, SYBR Green DNA, 72 h; series mostly up to 28.7 µM
[1] = system: CP211
Procedure, shortened: (§1)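 Parasite proliferation within erythrocytes, 72 h exposure. Endpoint: SYBR Green I fluorescence after overnight lysis at room temperature. Controls: 0.29 uM artemisinin, DMSO.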

[2] = system: CP215
Procedure, shortened: as §1

[3] = system: CP217
Procedure, shortened: as §1

[4] = system: CP237
Procedure, shortened: as §1

[5] = system: CP238
Procedure, shortened: as §1

[6] = system: CP247
Procedure, shortened: as §1

[7] = system: CP250
Procedure, shortened: as §1

[8] = system: CP252
Procedure, shortened: as §1

[9] = system: CP256
Procedure, shortened: as §1

[10] = system: CP260
Procedure, shortened: as §1

[11] = system: CP262
Procedure, shortened: as §1

[12] = system: CP265
Procedure, shortened: as §1

[13] = system: CP266
Procedure, shortened: as §1

[14] = system: CP268
Procedure, shortened: as §1

[15] = system: CP269
Procedure, shortened: as §1

[16] = system: CP286
Procedure, shortened: as §1

[17] = system: CP291
Procedure, shortened: as §1

[18] = system: CP297
Procedure, shortened: as §1

[19] = system: CP305
Procedure, shortened: as §1

[20] = system: CP315
Procedure, shortened: as §1

Measured: Potency

Cc1cn[nH]c1
inactive: all assays above

O=C1CCC(N2C(=O)c3ccccc3C2=O)C(=O)N1 (stereo not drawn)
inactive: all assays above

Cc1[nH]c(=O)c(C#N)cc1-c1ccncc1
not listed: [7]
inactive: all other assays above

NC[C@H](O)c1ccc(O)c(O)c1
inactive: all assays above

Oc1ccc(C2CNCCc3c2cc(O)c(O)c3Cl)cc1 (stereo not drawn)
not listed: [16]
inactive: all other assays above

CC(=O)Oc1ccccc1C(=O)O
inactive: all assays above

NNCCc1ccccc1
not listed: [7] | [11] | [13]
inactive: all other assays above

NCCc1ccc(O)c(O)c1
not listed: [9]
inactive: all other assays above

Cc1ccc(N(CC2=NCCN2)c2cccc(O)c2)cc1
inactive: all assays above

Nc1nc2c(ncn2COCCO)c(=O)[nH]1
inactive: all assays above

COc1ccc2nc(S(=O)Cc3ncc(C)c(OC)c3C)[nH]c2c1 (stereo not drawn)
not listed: [6]
inactive: all other assays above

CC(C[N+](C)(C)C)OC(N)=O (stereo not drawn)
inactive: all assays above

Nc1nc2ccc(OC(F)(F)F)cc2s1
inactive: all assays above
